In PubChem BioAssay (Tox21):
Results filed as inconclusive are left out. Activity calls are given as the source filed them. Unless noted, calls come from the whole dose curve.

Tests used:
[1] = Nuclear factor erythroid 2-related factor 2/antioxidant responsive element (Nrf2/ARE) small molecule agonists: qHTS cell viability counter screen in human keratinocytes (AID 1919968; active = well fitted curve in the direction sought with a large enough effect in the repeat runs; an effect the other way counts as inactive or inconclusive; note: nearly all actives have a fitted effect of over 55% in size)
In short: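 Viability counter-screen: KeratinoSens reporter cells, DMSO-delivered compounds, 23 h at 37 C, CellTiter-Fluor fluorescence.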

[2] = Nuclear factor erythroid 2-related factor 2/antioxidant responsive element (Nrf2/ARE) small molecule agonists: luciferase reporter gene qHTS assay in human keratinocytes (AID 1919969); note: nearly all actives have a fitted effect of over 35% in size; note: potency is the fitted concentration of half-maximal effect
[3] = molecular target: Gonadotropin-releasing hormone receptor (Homo sapiens) (UniProt P30968); assay: Human gonadotropin-releasing hormone receptor (GnRHR) small molecule agonists, calcium flux assay in GnRHR-HEK293 cells (AID 1920063); note: nearly all actives have a fitted effect of over 35% in size
In short: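 Tox21-format agonist screen using human GnRHR-expressing HEK293 cells and a fluorescent calcium dye; kinetic 3-min fluorescence reading after compound addition, 15-point concentration series run in triplicate.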

[4] = molecular target: KiSS-1 receptor (Homo sapiens) (UniProt Q969F8); assay: Human kisspeptin (KISS1R) small molecule agonists, calcium flux assay in KISS1R-HEK293 cells (AID 1920064; active = well fitted curve in the direction sought with a large enough effect in the repeat runs; an effect the other way counts as inactive or inconclusive)
In short: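 Intracellular calcium mobilization in KISS1R-HEK293 cells was recorded by fluorescence (Ex/Em 480/540) for 3 min following compound addition to cells pre-loaded 1 h with calcium dye.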

[5] = p53 small molecule agonists, cell-based qHTS assay with rat liver microsomes (AID 1963578)
In short: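 Quantitative HTS of the Tox21 10K library: p53RE-bla cells, rat liver microsomes plus NADPH at 0.5 mg/mL final each, 16 h at 37 C, beta-lactamase fluorescence detection.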

[6] = p53 small molecule agonists, cell-based qHTS assay with rat liver microsomes: qHTS cell viability counter screen (AID 1963580); note: nearly all actives have a fitted effect of over 45% in size
In short: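 Viability is assessed in parallel with the p53 reporter read: HCT-116 p53RE-bla cells receive compounds plus rat microsomes and NADPH (0.5 mg/mL final apiece), incubate 16 h at 37 C, and then CellTiter-Glo luminescence is recorded.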

[7] = p53 small molecule agonists, cell-based qHTS assay: qHTS cell viability counter screen (AID 1963581); note: nearly all actives have a fitted effect of over 45% in size
In short: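 Compounds are pinned onto HCT-116 p53RE-bla cells and left 16 h at 37 C. Following the reporter FRET read, ATP is quantified by CellTiter-Glo luminescence after 30 min at room temperature.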

[8] = p53 small molecule agonists, cell-based qHTS assay (AID 1963582; active = well fitted activation curve with a large enough effect in the signal ratio in the repeat runs, not every such curve was filed as active; the % refers to the signal ratio; note: potency is the fitted concentration of half-maximal effect)
In short: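 Agonist activity was scored from beta-lactamase FRET fluorescence in p53RE-bla cells treated 16 h at 37 C with compounds in DMSO, substrate incubation being 2 h at room temperature.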

[9] = molecular target: 5-hydroxytryptamine receptor 2A (Homo sapiens) (UniProt P28223); assay: 5-hydroxytryptamine receptor 2A (HTR2A) small molecule antagonists, cell-based qHTS assay (AID 1963586); note: nearly all actives have a fitted effect of over 45% in size
In short: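 Antagonist-mode intracellular calcium assay: DOI (4 nM) added after 5 min compound pre-incubation at room temperature to dye-loaded HTR2A-CHO cells. Fluorescence followed for 3 min, sampled every second.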

[10] = molecular target: 5-hydroxytryptamine receptor 2A (Homo sapiens) (UniProt P28223); assay: 5-hydroxytryptamine receptor 2A (HTR2A) small molecule agonists, cell-based qHTS assay (AID 1963587); note: nearly all actives have a fitted effect of over 30% in size
In short: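 CHO cells stably expressing human HTR2A, plated 18 h, loaded with calcium dye 1 h at 37 C. Agonist mode: compounds added and intracellular calcium fluorescence recorded kinetically for 2 min at 1 sec intervals.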

[11] = molecular target: Muscarinic acetylcholine receptor M1 (Homo sapiens) (UniProt P11229); assay: Cholinergic receptor muscarinic 1 (CHRM1) small molecule antagonists, cell-based qHTS assay (AID 1963588); note: nearly all actives have a fitted effect of over 40% in size
In short: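 CHRM1-CHO calcium-flux assay, antagonist mode. Cells were seeded 18 h, dye-loaded 1 h at 37 C and given compound for 5 min at RT, then acetylcholine was added at 50nM. FDSS fluorescence was read 3 min; 15 concentrations, three runs.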

[12] = molecular target: Muscarinic acetylcholine receptor M1 (Homo sapiens) (UniProt P11229); assay: Cholinergic receptor muscarinic 1 (CHRM1) small molecule agonists, cell-based qHTS assay (AID 1963589); note: nearly all actives have a fitted effect of over 35% in size
In short: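 Stable CHRM1-CHO cells (human receptor) were incubated 18 h, dye-loaded for 1 h at 37 C and exposed to test compounds for agonist activity, with calcium-dependent fluorescence followed kinetically.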

[13] = molecular target: Beta-2 adrenergic receptor (Homo sapiens) (UniProt P07550); assay: Adrenergic beta2 receptor (ADRB2) small molecule antagonists, cell-based qHTS assay (AID 1963592); note: series mostly up to about 92 µM; nearly all actives have a fitted effect of over 50% in size
In short: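 Cells (CHO, stable ADRB2 overexpression) incubated 18-20hr at 37C; compounds added from DMSO; agonist mix (1nM isoproterenol, 100uM IBMX, 25uM Ro-20-1724) added; 0.5hr RT; d2-cAMP and anti-cAMP-cryptate added; 1hr RT; 665/615 nm read.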

[14] = molecular target: Beta-2 adrenergic receptor (Homo sapiens) (UniProt P07550); assay: Adrenergic beta2 receptor (ADRB2) small molecule agonists, cell-based qHTS assay (AID 1963593);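 note: CHO cells stably overexpressing human ADRB2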
In short: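 CHO cells stably over-expressing ADRB2 were plated overnight at 37C, then dosed with compounds plus a stimulation mix containing 100uM IBMX and 25uM Ro-20-1724 for 0.5hr at room temperature. cAMP was measured by HTRF competition, 1hr.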

[15] = molecular target: D(2) dopamine receptor (Homo sapiens) (UniProt P14416); assay: Dopamine D2 receptor (DRD2) small molecule agonists, cell-based qHTS assay (AID 1963594); note: nearly all actives have a fitted effect of over 35% in size
In short: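 HEK293 cells stably expressing human DRD2, pre-treated with PDE inhibitor Ro20-1724 (0.1 mM final) and compound 10 min at room temperature, then stimulated with NKH477 (200nM […]) for 30 min. cAMP read by HTRF (665/620 nm).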

[16] = molecular target: D(2) dopamine receptor (Homo sapiens) (UniProt P14416); assay: Dopamine D2 receptor (DRD2) small molecule antagonists, cell-based qHTS assay (AID 1963595; active = well fitted inhibition curve with a large enough effect in the signal ratio in the repeat runs, with a control signal flat; the % refers to the signal ratio)
In short: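 Human DRD2 antagonist qHTS measuring cAMP by HTRF. The cells are exposed to compound for 10 min, then to NKH477 (200 nM) and quinpirole (12 nM) for 30 min at RT, with Ro20-1724 (0.1 mM) present throughout.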

[17] = p53 small molecule agonists, cell-based qHTS assay with human liver microsomes: qHTS cell viability counter screen (AID 1963579); note: nearly all actives have a fitted effect of over 45% in size
In short: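 Viability of p53RE-bla cells is measured as CellTiter-Glo luminescence following a 16 h, 37 C incubation with compound, liver microsomes from human donors and NADPH.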

[18] = p53 small molecule agonists, cell-based qHTS assay with human liver microsomes (AID 1963577);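 note: p53 response element beta-lactamase reporter cells with liver microsomes plus NADPH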
In short: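 HLM-supplemented p53RE-bla reporter assay: 16 h compound exposure at 37 C, microsomes and NADPH each 0.5 mg/mL final, read by fluorescence intensity.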

[19] = cAMP Responsive Elements (CRE) small molecule agonists, cell-based qHTS assay (AID 1963590)
In short: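 FRET-based beta-lactamase readout (LiveBLAzer B/G, 2 h RT) quantified CRE activation in HEK 293T CRE-bla cells after 3 h treatment with DMSO-dissolved compounds.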

[20] = cAMP Responsive Elements (CRE) small molecule antagonists, cell-based qHTS assay (AID 1963591; active = well fitted inhibition curve with a large enough effect in the signal ratio in the repeat runs, not every such curve was filed as active; the % refers to the signal ratio)
In short: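 qHTS in CRE-bla HEK 293T cells: compound in DMSO, then 0.25 uM NKH477 (final), 3 h at 37 °C/5% CO2; beta-lactamase FRET read-out after 2 h substrate incubation.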
% is set by controls: 0 for no effect and ±100 for the full control effect.

KiSS-1 receptor (Homo sapiens), sequence (Q969F8 whole entry, looked up): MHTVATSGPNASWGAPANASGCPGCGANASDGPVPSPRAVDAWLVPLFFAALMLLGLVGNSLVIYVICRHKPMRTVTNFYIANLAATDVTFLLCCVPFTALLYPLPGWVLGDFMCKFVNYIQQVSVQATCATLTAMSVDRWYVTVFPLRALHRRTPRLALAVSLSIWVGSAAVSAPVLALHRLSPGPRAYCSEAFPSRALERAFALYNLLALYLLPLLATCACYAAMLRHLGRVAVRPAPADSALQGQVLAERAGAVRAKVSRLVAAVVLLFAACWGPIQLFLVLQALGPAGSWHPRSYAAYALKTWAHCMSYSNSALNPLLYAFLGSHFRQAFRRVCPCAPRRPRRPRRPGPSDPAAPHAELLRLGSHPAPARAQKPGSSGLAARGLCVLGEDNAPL
Beta-2 adrenergic receptor (Homo sapiens), sequence (P07550 whole entry, looked up): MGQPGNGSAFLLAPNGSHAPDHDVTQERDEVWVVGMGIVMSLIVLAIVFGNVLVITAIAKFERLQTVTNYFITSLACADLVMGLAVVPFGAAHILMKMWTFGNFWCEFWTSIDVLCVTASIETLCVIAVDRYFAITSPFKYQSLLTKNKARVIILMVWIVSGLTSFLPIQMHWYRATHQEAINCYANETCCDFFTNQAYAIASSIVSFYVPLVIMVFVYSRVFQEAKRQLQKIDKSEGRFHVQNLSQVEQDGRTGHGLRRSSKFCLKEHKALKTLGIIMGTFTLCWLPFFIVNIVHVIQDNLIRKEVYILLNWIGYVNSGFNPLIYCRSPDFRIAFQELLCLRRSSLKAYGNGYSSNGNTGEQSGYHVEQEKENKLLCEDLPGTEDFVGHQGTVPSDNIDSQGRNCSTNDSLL
Muscarinic acetylcholine receptor M1 (Homo sapiens), sequence (P11229 whole entry, looked up): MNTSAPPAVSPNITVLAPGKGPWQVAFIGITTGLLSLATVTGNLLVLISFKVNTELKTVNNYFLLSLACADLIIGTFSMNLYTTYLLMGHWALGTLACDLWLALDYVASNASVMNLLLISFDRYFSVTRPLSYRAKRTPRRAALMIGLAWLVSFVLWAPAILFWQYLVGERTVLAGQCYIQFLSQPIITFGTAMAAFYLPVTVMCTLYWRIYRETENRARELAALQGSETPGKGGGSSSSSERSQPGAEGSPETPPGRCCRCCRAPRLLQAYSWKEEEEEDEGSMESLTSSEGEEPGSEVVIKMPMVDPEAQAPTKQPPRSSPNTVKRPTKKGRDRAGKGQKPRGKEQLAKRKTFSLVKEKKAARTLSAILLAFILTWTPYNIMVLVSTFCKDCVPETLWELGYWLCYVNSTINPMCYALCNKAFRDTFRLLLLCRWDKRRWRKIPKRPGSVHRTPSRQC
D(2) dopamine receptor (Homo sapiens), sequence (P14416 whole entry, looked up): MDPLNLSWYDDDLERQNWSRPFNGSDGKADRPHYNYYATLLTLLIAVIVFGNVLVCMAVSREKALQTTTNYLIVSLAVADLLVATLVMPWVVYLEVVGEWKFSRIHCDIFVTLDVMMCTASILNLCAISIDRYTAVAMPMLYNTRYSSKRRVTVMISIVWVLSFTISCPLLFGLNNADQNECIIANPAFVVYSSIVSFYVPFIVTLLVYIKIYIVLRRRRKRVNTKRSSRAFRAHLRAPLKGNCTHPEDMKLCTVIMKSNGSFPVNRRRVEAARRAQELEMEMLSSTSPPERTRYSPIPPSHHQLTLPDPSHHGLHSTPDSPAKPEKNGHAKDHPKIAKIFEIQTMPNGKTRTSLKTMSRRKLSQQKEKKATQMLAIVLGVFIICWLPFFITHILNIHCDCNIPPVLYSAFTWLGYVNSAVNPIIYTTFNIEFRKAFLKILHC
5-hydroxytryptamine receptor 2A (Homo sapiens), sequence (P28223 whole entry, looked up): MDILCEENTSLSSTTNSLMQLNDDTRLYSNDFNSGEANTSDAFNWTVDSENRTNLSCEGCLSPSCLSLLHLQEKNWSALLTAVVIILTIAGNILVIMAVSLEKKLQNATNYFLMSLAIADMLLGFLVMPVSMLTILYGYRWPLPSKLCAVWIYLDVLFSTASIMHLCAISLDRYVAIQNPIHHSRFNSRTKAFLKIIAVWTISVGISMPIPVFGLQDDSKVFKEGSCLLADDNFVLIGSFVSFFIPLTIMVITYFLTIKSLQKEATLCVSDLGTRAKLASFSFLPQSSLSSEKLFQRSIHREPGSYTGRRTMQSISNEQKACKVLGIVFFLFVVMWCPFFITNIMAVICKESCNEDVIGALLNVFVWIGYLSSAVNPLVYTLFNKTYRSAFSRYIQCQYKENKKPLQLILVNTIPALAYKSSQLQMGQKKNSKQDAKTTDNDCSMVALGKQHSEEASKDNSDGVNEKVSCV
Gonadotropin-releasing hormone receptor (Homo sapiens), sequence (P30968 whole entry, looked up): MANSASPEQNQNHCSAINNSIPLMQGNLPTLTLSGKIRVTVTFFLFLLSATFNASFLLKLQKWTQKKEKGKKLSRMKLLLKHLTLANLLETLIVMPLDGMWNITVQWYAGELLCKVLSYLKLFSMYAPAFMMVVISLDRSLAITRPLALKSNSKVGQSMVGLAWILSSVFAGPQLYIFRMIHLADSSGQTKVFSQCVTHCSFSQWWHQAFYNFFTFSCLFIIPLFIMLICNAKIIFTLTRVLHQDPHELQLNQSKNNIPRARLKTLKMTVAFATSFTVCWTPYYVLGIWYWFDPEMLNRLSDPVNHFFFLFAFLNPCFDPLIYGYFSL

O=C1c2ccccc2C(=O)C1(O)O
active: Potency [2] 61.4 µM | Potency [8] 36.5 µM
inactive: Potency [1] | Potency [3] | outcome [4] | Potency [5] | Potency [6] | Potency [7] | Potency [9] | Potency [10] | Potency [11] | Potency [12] | Potency [13] | Potency [14] | Potency [15] | Potency [16]

CC[N+](C)(CC)CCOC(=O)C(O)(c1ccccc1)C1CCCCC1 (centres undefined)
inactive: Potency [1] | Potency [2] | Potency [3] | outcome [4] | Potency [5] | Potency [17] | Potency [6] | Potency [7] | Potency [8] | Potency [9] | Potency [10] | Potency [11] | Potency [12] | Potency [13] | Potency [15] | Potency [16]

CC(C)(C)C(=O)NCCCC(=O)O
inactive: Potency [1] | Potency [2] | Potency [3] | outcome [4] | Potency [18] | Potency [5] | Potency [6] | Potency [7] | Potency [8] | Potency [10] | Potency [11] | Potency [12] | Potency [19] | Potency [20] | Potency [13] | Potency [14] | Potency [15] | Potency [16]

O=C(O)c1ccc2c(c1)nc(C(=O)NC1CCN(C3CC3)CC1)n2Cc1cc(-c2ccc(Cl)s2)on1
inactive: activity change, negative = cytotoxicity [1] 2.24% [at 19 µM] | activity, positive = activation [2] 2.61% [at 19 µM] | activity change [3] -0.0073% [at 11.8 µM, active compounds read high] | activation [4] -0.617% [at 15.8 µM] | activation [18] -1.92% [at 13.5 µM] | activation [5] -2.62% [at 13.6 µM] | activity change, negative = cytotoxicity [6] 1.71% [at 13.5 µM] | activity change, negative = cytotoxicity [7] 10.9% [at 13.5 µM] | activation [8] -1.36% [at 13.5 µM] | activity, negative = inhibition [9] -29.3% [at 12.7 µM] | activity, negative = inhibition [11] -5% [at 12.6 µM] | activity change, negative = inhibition [13] -20.8% [at 19 µM] | activation [15] 23% [at 19 µM] | activity change, negative = inhibition [16] -5.22% [at 18.9 µM]
